# Experimental data taken from PubChem BioAssay.
# Values without a mark were called inactive. For some of these results: Measured potencies and affinities stand elsewhere. Calls of active or inactive are those of the source. Unless noted, no rule for the calls is given here.
# What was measured:
# [1] = antimalarial activity against Dd2 strain (AID 2302;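 active = growth inhibition above 50% at the single 2 µM test dose, taken to imply half-maximal potency below 2 µM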;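 also: 0% = DMSO untreated growth and 100% = chloroquine plus artemisinin killed control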); details: P. falciparum Dd2 in RBCs, LDH growth readout, 72 h; at 2 µM; stronger effect = higher value
# [2] = HepG2 cytotoxicity, primary screen, cytotoxicity control for P. falciparum antimalarial project, cell-based, ATP luminescence (AID 2303;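 active = inhibition above 50%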;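 also: 0% = DMSO wells and 100% = digitonin-killed cells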); details: HepG2 viability, 24-48 h, at 10 µM, stronger effect = higher value
# [3] = biological target: L-lactate dehydrogenase (Plasmodium falciparum (isolate CDC / Honduras)) (UniProt Q27743); test: PfLDH activity inhibition – cell lysate, 3D7 strain, counter-screen for P. falciparum growth inhibition project (AID 2304);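 also: 0% = vehicle and 100% = reference inhibitor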; details: P. falciparum 3D7 crude extract, LDH APAD/NBT absorbance; at 2 µM; stronger effect = higher value
# [4] = inhibition of 3D7 malaria parasite growth – strain 3D7 (AID 2306);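 also: 0% = DMSO wells and 100% = chloroquine plus artemisinin control wells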; details: P. falciparum 3D7 erythrocytic growth, LDH absorbance, 72 h; at 2 µM; stronger effect = higher value
# [5] = biological target: Calcium-dependent protein kinase 1 (Plasmodium falciparum (isolate 3D7)) (UniProt P62344); test: PfCDPK1 kinase inhibitors, biochemical, TCAMS library (AID 1159585; cut-off not given, nearly all actives have IC50 up to about 0.98 µM;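 also: inhibitors leave more ATP so luminescence rises with inhibition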); details: recombinant PfCDPK1, Kinase-Glo ATP depletion luminescence
# [6] = biological target: Plasmodium falciparum protein kinase 6 (PK6, PF3D7_1337100) (UniProt Q8IDW1); test: PfPK6 kinase inhibitors, biochemical, TCAMS library (AID 1159586); details: recombinant PfPK6, Kinase-Glo ATP depletion luminescence
# [7] = biological target: Protein kinase 7 (PK7), Plasmodium falciparum 3D7 (PF3D7_0213400) (UniProt Q7YTF7); test: inhibition of Plasmodium PK7 catalytic activity – biochemical, TCAMS antimalarial set, Kinase-Glo luminescence (AID 1159587); details: recombinant PfPK7, Kinase-Glo ATP depletion luminescence
# [8] = biological target: Calcium-dependent protein kinase 4 (Plasmodium falciparum (isolate 3D7)) (UniProt Q8IBS5); test: PfCDPK4 kinase inhibitors, biochemical, TCAMS library (AID 1159588; cut-off not given, nearly all actives have IC50 up to about 0.91 µM); details: recombinant PfCDPK4, Kinase-Glo ATP depletion luminescence
# Sequence of Calcium-dependent protein kinase 4 (Plasmodium falciparum (isolate 3D7)) (Q8IBS5 whole entry, looked up): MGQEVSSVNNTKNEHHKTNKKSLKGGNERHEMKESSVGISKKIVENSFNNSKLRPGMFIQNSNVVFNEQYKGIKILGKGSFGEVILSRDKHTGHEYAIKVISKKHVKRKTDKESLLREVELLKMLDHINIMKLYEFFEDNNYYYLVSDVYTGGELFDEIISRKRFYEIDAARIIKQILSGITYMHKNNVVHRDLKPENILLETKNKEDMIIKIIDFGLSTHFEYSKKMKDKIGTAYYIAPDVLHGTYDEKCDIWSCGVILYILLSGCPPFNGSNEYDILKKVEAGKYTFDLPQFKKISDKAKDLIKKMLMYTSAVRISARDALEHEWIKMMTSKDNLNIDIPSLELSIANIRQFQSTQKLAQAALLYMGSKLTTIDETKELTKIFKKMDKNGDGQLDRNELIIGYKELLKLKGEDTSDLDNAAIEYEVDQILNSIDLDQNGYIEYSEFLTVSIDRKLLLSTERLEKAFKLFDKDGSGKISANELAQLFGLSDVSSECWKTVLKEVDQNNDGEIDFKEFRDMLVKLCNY
# Sequence of Calcium-dependent protein kinase 1 (Plasmodium falciparum (isolate 3D7)) (P62344 whole entry, looked up): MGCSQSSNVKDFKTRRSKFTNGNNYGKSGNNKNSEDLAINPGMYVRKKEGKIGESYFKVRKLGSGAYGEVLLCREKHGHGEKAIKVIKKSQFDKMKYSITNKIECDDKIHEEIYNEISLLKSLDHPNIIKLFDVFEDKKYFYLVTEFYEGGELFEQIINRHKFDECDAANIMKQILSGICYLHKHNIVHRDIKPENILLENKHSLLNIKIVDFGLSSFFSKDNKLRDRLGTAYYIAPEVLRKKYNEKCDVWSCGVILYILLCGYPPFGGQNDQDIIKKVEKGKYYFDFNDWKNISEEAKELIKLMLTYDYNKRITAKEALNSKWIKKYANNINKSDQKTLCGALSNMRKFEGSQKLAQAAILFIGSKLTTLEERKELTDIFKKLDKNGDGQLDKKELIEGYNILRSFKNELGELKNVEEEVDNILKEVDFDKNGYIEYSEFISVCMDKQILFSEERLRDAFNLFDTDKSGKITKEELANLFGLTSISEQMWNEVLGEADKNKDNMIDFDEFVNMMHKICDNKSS
# Sequence of L-lactate dehydrogenase (Plasmodium falciparum (isolate CDC / Honduras)) (Q27743 whole entry, looked up): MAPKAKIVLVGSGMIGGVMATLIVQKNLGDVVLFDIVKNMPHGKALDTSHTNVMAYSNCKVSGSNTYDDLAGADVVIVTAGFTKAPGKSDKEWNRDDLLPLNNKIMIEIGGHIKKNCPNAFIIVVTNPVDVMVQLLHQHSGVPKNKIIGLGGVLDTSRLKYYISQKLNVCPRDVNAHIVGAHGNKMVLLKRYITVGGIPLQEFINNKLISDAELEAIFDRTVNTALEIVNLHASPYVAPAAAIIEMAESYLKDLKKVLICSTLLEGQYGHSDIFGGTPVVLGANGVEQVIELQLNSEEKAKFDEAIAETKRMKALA
# Sequence of Protein kinase 7 (PK7), Plasmodium falciparum 3D7 (PF3D7_0213400) (Q7YTF7 1-343): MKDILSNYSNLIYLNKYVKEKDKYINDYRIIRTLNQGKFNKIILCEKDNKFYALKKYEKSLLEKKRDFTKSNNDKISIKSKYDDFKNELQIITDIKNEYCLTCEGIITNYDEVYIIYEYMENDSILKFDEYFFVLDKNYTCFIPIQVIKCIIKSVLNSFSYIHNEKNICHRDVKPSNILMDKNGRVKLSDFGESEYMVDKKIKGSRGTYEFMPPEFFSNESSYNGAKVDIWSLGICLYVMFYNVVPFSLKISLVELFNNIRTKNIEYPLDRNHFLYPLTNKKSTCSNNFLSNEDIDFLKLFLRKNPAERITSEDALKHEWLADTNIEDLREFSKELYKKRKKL
# Sequence of Plasmodium falciparum protein kinase 6 (PK6, PF3D7_1337100) (Q8IDW1 1-305): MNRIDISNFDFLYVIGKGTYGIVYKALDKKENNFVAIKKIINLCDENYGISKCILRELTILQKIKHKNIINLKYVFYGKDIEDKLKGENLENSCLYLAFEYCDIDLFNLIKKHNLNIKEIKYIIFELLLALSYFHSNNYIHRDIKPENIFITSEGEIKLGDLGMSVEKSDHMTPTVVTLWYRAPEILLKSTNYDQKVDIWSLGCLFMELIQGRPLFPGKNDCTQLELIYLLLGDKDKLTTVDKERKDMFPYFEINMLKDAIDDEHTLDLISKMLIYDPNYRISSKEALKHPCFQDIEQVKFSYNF
SMILES,growth inhibition [1],inhibition [2],inhibition [3],growth inhibition [4],outcome [5],outcome [6],outcome [7],outcome [8]
CN(C)CCNC(=O)[C@H](CC1CCCCC1)NC(=O)c1ccc(O)c(-c2ccc(Cl)c(Cl)c2)c1,97% (active),0%,-4%,98% (active),inactive,inactive,inactive,inactive
CCC(C)c1ccc(O)c(NC(=O)c2cncc(Br)c2)c1 (stereo not given),16%,-13%,-4%,100% (active),inactive,inactive,inactive,inactive
CNC(=O)Cc1ccc(C(=O)Nc2cccc(-c3csc(-c4nc5ccccc5[nH]4)c3)c2)cc1,69% (active),36%,4%,95% (active),inactive,inactive,inactive,inactive
O=C(Nc1ccc2c(c1)CCC2)c1cccc(N2CCN(c3ccncc3)CC2)c1,22%,35%,-2%,92% (active),inactive,inactive,inactive,inactive
CC(=O)N1CCC(C(=O)Nc2ccc(-c3cccc(-c4nc5c(C)cccc5[nH]4)c3)cc2)CC1,27%,85% (active),-1%,84% (active),inactive,inactive,inactive,inactive
O=C(NCc1ccccn1)C(c1cc2ccccc2o1)N1CCN(C(c2ccccc2)c2ccccc2)CC1 (stereo not given),68% (active),17%,0%,95% (active),inactive,inactive,inactive,inactive
N#Cc1cccc(NC(=O)C2=C(CCc3ccc4c(c3)OCO4)NC(=O)NC2c2cccc(C#N)c2)c1 (stereo not given),47%,3%,-1%,96% (active),inactive,inactive,inactive,inactive
COc1ccc(CNc2nccc3ccc(-c4ccc(N)nc4)cc23)cc1,49%,7%,2%,93% (active),inactive,inactive,inactive,inactive
CCCn1cc2c(ccc3nc(N)nc(N)c32)n1,0%,65% (active),5%,95% (active),inactive,inactive,inactive,inactive
Cc1cccc2[nH]c(-c3ccc(-c4ccc(CN5CCCCC5)cc4)cc3)nc12,99% (active),27%,-2%,100% (active),inactive,inactive,inactive,inactive
CN(C)c1ccc(-c2ccc(C(=O)NC3CCN(Cc4ccc(C(C)(C)C)cc4)CC3)s2)cc1,59% (active),35%,-4%,95% (active),inactive,inactive,inactive,inactive
Cc1cccc2[nH]c(-c3cccc(-c4ccc(NC(=O)C(C)(C)c5ccccn5)cc4)c3)nc12,4%,-3%,-1%,97% (active),inactive,inactive,inactive,inactive
CN(C)c1ccc(-c2nnc(Sc3ccc(C#N)c([N+](=O)[O-])c3)n2Cc2ccco2)cc1,79% (active),3%,3%,95% (active),inactive,inactive,inactive,inactive
O=C(Cc1cccnc1)N(Cc1ccc(-c2ccc(CNCc3cccnc3)cn2)cc1)C1CCN(Cc2ccccc2)CC1,6%,8%,-3%,93% (active),inactive,inactive,inactive,inactive
CCC(CC(C)C(=O)O)=C(c1ccccc1)c1ccccc1 (stereo not given),1%,12%,5%,98% (active),inactive,inactive,inactive,inactive
COC(=O)c1noc(C)c1I,2%,5%,-9%,99% (active),inactive,inactive,inactive,inactive
CC(=O)Nc1ccc2[nH]cc(C3CCN(CCC4CCN(C(=O)/C=C/c5ccc(Cl)c(Cl)c5)CC4)CC3)c2n1,80% (active),16%,1%,101% (active),inactive,inactive,inactive,inactive
COc1ccc2c(C)cc(NCCCN(C)C)nc2c1,19%,10%,3%,95% (active),inactive,inactive,inactive,inactive
Cc1c2ccc(N(C)c3ccnc(Nc4ccc5c(c4)nc(NC(C)C)n5C)n3)cc2nn1C,100% (active),2%,-4%,100% (active),inactive,inactive,inactive,inactive
CCCCC(CC)NC(=O)[C@H]1CNCCN1C(=O)CCCc1ccccc1 (stereo not given in full),-1%,5%,1%,94% (active),inactive,inactive,inactive,inactive
